AHR act – activators of human aryl hydrocarbon receptor; P35869; AHR-responsive luciferase reporter cells, luminescence; activation, % at 5 µM; 320,000 compounds, 2.5% hits; AID 2796; in the data active = activation above about 47%;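 also: 0% = vehicle wells and 100% = reference agonist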
Target sequence (P35869 whole entry, looked up): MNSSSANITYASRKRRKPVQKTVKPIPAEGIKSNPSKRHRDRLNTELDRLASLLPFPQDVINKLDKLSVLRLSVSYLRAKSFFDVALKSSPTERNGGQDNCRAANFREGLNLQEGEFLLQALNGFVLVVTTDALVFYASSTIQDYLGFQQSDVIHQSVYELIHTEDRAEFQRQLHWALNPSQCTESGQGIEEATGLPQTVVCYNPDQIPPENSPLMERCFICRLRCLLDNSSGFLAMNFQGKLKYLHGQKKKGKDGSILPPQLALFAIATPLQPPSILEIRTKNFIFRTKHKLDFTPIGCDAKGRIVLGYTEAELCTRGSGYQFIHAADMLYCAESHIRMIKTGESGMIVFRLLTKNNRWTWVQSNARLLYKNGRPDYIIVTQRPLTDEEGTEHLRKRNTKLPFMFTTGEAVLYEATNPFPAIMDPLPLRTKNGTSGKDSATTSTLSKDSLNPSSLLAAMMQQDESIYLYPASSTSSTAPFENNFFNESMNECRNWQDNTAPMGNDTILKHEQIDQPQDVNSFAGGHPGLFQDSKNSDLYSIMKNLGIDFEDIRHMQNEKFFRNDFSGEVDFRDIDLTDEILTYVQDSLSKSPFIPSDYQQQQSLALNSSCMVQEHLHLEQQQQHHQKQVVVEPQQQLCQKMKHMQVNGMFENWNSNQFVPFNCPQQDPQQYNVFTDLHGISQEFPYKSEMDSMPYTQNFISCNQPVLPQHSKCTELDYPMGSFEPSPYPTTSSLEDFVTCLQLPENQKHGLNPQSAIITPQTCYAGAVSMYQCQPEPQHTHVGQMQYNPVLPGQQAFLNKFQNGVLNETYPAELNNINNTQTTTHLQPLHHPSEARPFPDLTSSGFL
ssDAF12 agonist – S. stercoralis DAF-12 activation, primary screen; HEK293 ssDAF-12/GRIP1 lit1-tk-luc reporter, luminescence; % of 3 µM dafachronic acid response; activation, % at 6.8 µM; 370,000 compounds, 1% hits; AID 652126;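 active = activation above the mean over all tested compounds plus 3 SD, cut at about 0.9% in these data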;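 also: 0% = DMSO-only wells and 100% = 3 µM delta7-dafachronic acid wells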
hgDAF12 agonist – hgDAF-12 agonism, primary luciferase screen | AID 687014 | activation, % at 6.8 µM | HEK293 GAL4-hgDAF12 UAS-luciferase reporter, agonist luminescence; normalized to butyrate control | 370,000 compounds, 1.8% hits;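 active = activation above a cutoff set at the mean of all screened compounds plus 3 SD, cut at about 10% in these data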;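 also: 0% = DMSO wells and 100% = sodium butyrate wells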
DAX1 inh-1 – inhibits human nuclear receptor DAX1 | AID 504766 | 340,000 compounds, 0.99% hits | P51843 | inhibition, % at 6.75 µM | HEK293 Gal4-DAX1 luciferase reporter, luminescence;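 active = inhibition above the mean over all tested compounds plus 3 SD, cut at about 4.2% in these data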;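 also: 0% = DAX1-transfected cells with DMSO and 100% = empty-vector control cells with DMSO; inhibition shows as a rise in luminescence from relieved DAX1 repression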
DAX1 inh-2 – inhibitors of DAX1 repression of SF-1 activated StAR promoter; inhibition, % at 6.8 µM; 370,000 compounds, 1.1% hits; HEK293T StAR-luciferase reporter, SF-1/DAX-1 repression relief;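 active = inhibition above the mean over all tested compounds plus 3 SD, cut at about 3.6% in these data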;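 also: 0% = DAX-1 cells with DMSO and 100% = cells lacking DAX-1 with DMSO; higher inhibition means more luminescence from relief of DAX-1 repression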
hcDAF12 agonist – H. contortus DAF-12 activation, primary screen; HEK293 hcDAF-12 lit1-tk-luc reporter, luminescence; 0% DMSO, 100% Δ7-dafachronic acid; activation, % at 6.8 µM; 370,000 compounds, 1.4% hits;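 active = activation above the mean of all tested compounds plus 3 SD, cut at about 5.5% in these data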;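 also: 100% = response to 3 µM Δ7-dafachronic acid high control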
DAX1 inh confirm – NR0B1 (human) inhibition, confirmation; shares compounds with DAX1 inh-2; HEK293T StAR-promoter luciferase reporter, SF-1/DAX-1 repression; inhibition, % at 6.8 µM; 2,400 compounds, 87% hits; AID 652134;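 active = inhibition above the average of every tested compound plus 3 SD, cut at about 3.8% in these data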;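 also: 0% = DAX-1 cells with DMSO and 100% = no DAX-1 control cells with DMSO; active compounds raise luminescence by relieving repression of the StAR reporter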
SF1 AF2mut Luc – counter-screen for DAX1 inhibitors: nonselective inhibitors with SF-1 AF2 mutant. shares compounds with DAX1 inh-2. HEK293 StAR-luciferase, luminescence. inhibition, % at 6.8 µM. 2,400 compounds, 78% hits. AID 652136;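 active = inhibition above the mean of all tested compounds plus 3 SD, cut at about 3% in these data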;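 also: 0% = DAX-1 transfected cells with DMSO and 100% = cells without DAX-1 with DMSO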
LXR ag – counter-screen for hcDAF-12 agonists: agonists of human LXR-beta | shares compounds with hcDAF12 agonist | HEK293 Gal4-LXR tk-luc reporter, luminescence, 24 h; normalized: DMSO 0%, positive control 100% | AID 743027 | 3,400 tested, under 10 active | activation, % at 6.8 µM;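 active = mean percent activation of the reporter above a cutoff set as the average over tested compounds plus their standard deviation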
hcDAF12 ag – confirmation of H. contortus DAF-12 agonists; shares compounds with hcDAF12 agonist; HEK293 hcDAF-12 lit1-tk-luc reporter, luminescence; % of Δ7-dafachronic acid response; activation, % at 6.8 µM; 3,400 compounds, 61% hits;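 active = mean activation across triplicate tests above the threshold derived from the earlier primary screen, cut at about 5.5% in these data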;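 also: 0% = DMSO only wells and 100% = 3 µM Δ7-dafachronic acid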
hgDAF12 ag – hgDAF-12 agonism, confirmation assay | HEK293 GAL4-hgDAF12 luciferase reporter, agonist mode; percent of butyrate response | shares compounds with hgDAF12 agonist | 3,300 compounds, 80% hits | activation, % at 6.8 µM;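 active = mean activation over triplicate wells above the hit cutoff derived from the earlier primary screen, cut at about 11% in these data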;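 also: 0% = DMSO low control and 100% = 2 mM sodium butyrate high control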
LXR ag 2 – LXR-beta agonism as DAF-12 counter-screen; shares compounds with hgDAF12 agonist; HEK293 Gal4-LXR luciferase reporter, 24 h; activation, % at 6.8 µM; 3,300 tested, under 10 active;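 active = mean activation of the triplicate above a set limit carried over from the primary screen, none filed active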
The depositor's hits bear a star; / = no result shown. Compounds with a hit are over-represented: about 5.7% of the library has one in this group of screens.

SMILES | AHR act | ssDAF12 agonist | hgDAF12 agonist | DAX1 inh-1 | DAX1 inh-2 | hcDAF12 agonist | DAX1 inh confirm | SF1 AF2mut Luc | hgDAF12 ag | LXR ag 2 | others
O=C(NC1CCC1)C1CCC(=O)N(Cc2cccc(F)c2)C1 (configuration not stated) | / | -1 | -1 | 1 | -1 | -1 | / | / | / | /
O=C(Nc1ccccn1)c1ccc2c(c1)OCO2 | 34 | 0 | 22* | 0 | 6.1* | 4 | 6.8* | 3.4* | 13* | 0
Cc1cccc(NC(=O)Nc2cnccn2)c1 | 39 | -1 | -2 | 0 | 0 | -2 | / | / | / | /
Cc1ccc(Nc2nc(CSc3nnc(-c4ccncc4)n3C)cs2)cc1 | 17 | 0 | 16* | -2 | 4 | 7.3* | / | / | 15* | 0 | LXR ag=1;hcDAF12 ag=4
Cc1ccc(C(C)(C)NC(=O)C2CCC(=O)N(CCCN3CCOCC3)C2)cc1 (configuration not stated) | 0 | -1 | 0 | 0 | 0 | 1 | / | / | / | /
COc1ccc2[nH]c(C(=O)N/N=C/c3ccccc3OC)cc2c1 | 8 | -2 | 9 | -4 | -2 | -4 | / | / | / | /
C=C(C)C(=O)Nc1ccc2nn(-c3ccccc3O)nc2c1 | / | 1.6* | 20* | 2 | 7.9* | 8.0* | 13* | 7.7* | 20* | 1 | LXR ag=2;hcDAF12 ag=10*
CC1CCc2sc(C(=O)OCC(=O)NC(N)=O)cc2C1 (configuration not stated) | -1 | -2 | 4 | 1 | 0 | -3 | / | / | / | /
NC(=O)c1ccsc1NC(=O)c1coc2ccccc2c1=O | -6 | 0 | 14* | 1 | 4.7* | 1 | 12* | 3.7* | 19* | 1
Cc1ccc(CCNC(=O)CCS(=O)(=O)Cc2ccc(C)cc2)cc1 | 2 | -1 | 0 | 1 | 0 | -4 | / | / | / | /
COc1ccc(C(=O)NC2=Nc3ccccc3N=C(C)C2c2ccccc2)cc1 (configuration not stated) | 5 | 0.9* | 59* | 18* | 9.6* | 8.9* | 23* | 19* | 39* | 0 | LXR ag=0;hcDAF12 ag=1
O=C(Nc1nc2ccccc2s1)c1ccc(F)cc1 | 19 | 1.8* | 16* | 2 | 4.7* | 7.8* | 8.0* | 4.3* | 20* | 1 | LXR ag=2;hcDAF12 ag=8.8*
CSc1ccccc1NC(=O)COc1ccc(S(=O)(=O)N2CCCC2)cc1 | 0 | -2 | -2 | 0 | -1 | -1 | / | / | / | /
Cc1ccc(S(=O)(=O)N2CCCCC2)cc1NC(=O)C1COc2ccccc2O1 (configuration not stated) | / | 0 | 4 | -1 | -1 | 0 | / | / | / | /
c1ccc(Cc2c(C3CCCCC3)nc3c4ccccc4ccn23)cc1 | / | 2.1* | 18* | / | 6.1* | 11* | 6.1* | 4.0* | 20* | 1 | LXR ag=1;hcDAF12 ag=8.0*
O=C1NC(c2ccco2)Nc2ccccc21 (configuration not stated) | 2 | -1 | -1 | 1 | 0 | -2 | / | / | / | /
Cc1ccc2oc(C(=O)NCC(c3ccco3)N3CCCC3)c(C)c2c1 (configuration not stated) | 12 | 0 | 3 | 0 | 0 | 4 | / | / | / | /
CCn1c(SCC(=O)NC(C)C(C)C)nc2cc(S(=O)(=O)N3CCOCC3)ccc21 (configuration not stated) | -1 | -1 | -3 | 1 | 2 | -1 | / | / | / | /
COc1cccc(-c2nnc(SCc3ccc(C#N)cc3)n2Cc2ccco2)c1 | 7 | -1 | 1 | 0 | -1 | -2 | / | / | / | /
COc1ccc(NC(=O)c2cc3ccccc3oc2=O)cc1 | / | 1.1* | 23* | 1 | 6.7* | 5.8* | 3 | -1 | 10 | 1
O=c1cc(Cl)nc2ccccn12 | / | -1 | 0 | -1 | 0 | -1 | / | / | / | /
CCCc1nc2c3ccccc3ccn2c1Cc1ccc(C)cc1 | / | 2.3* | 18* | / | 6.0* | 12* | 8.0* | 4.3* | 11* | 1 | LXR ag=1;hcDAF12 ag=13*
CC1CCc2c(sc(NC(=O)C3=COCCO3)c2C(N)=O)C1 (configuration not stated) | 36 | 1.4* | 15* | 4 | 5.7* | 8.7* | 12* | 6.5* | 19* | 1 | LXR ag=1;hcDAF12 ag=5
COc1ccc(Nc2nc3ccccc3n3cnnc23)cc1Cl | 4 | -1 | 0 | -1 | 0 | 0 | / | / | / | /
Cc1ccc2nc(NC(=O)COC(=O)CSc3nc(C)cc(C)n3)sc2c1 | 29 | 0 | 8 | 2 | 1 | 9.6* | / | / | / | / | LXR ag=0;hcDAF12 ag=8.7*
SMILES | AHR act | ssDAF12 agonist | hgDAF12 agonist | DAX1 inh-1 | DAX1 inh-2 | hcDAF12 agonist | DAX1 inh confirm | SF1 AF2mut Luc | hgDAF12 ag | LXR ag 2 | others
CCOc1ccc(-c2nnc(-c3cccs3)o2)cc1 | -4 | 1 | 16* | 1 | 4.9* | 7.4* | 13* | 4.6* | 15* | 1 | LXR ag=1;hcDAF12 ag=7.8*
CCOc1ccc(NC(=O)CNc2ccc(C)cc2Cl)cc1 | -9 | -2 | 0 | 2 | 0 | -2 | / | / | / | /
COc1ccc(NC(=O)c2cccc3ccccc23)cc1OC | / | -2 | -1 | 0 | 0 | -2 | / | / | / | /
Cc1ccc(C(=O)NN2C(=O)c3ccc(S(=O)(=O)c4ccc(C(=O)O)cc4)cc3C2=O)cc1 | 3 | -1 | 2 | 2 | 0 | 1 | / | / | / | /
N#C/C(=C\c1ccc([N+](=O)[O-])cc1)C(=O)Nc1ccccc1O | 42 | 0 | 6 | -1 | 0 | 4 | / | / | / | /
CC(=O)Oc1ccc2c(=O)c(-c3nc4ccccc4s3)coc2c1 | 18 | 0 | 13* | 0 | 5.7* | 6.7* | 5.7* | 2 | 9 | 0 | LXR ag=1;hcDAF12 ag=9.0*
COc1ccc(Nc2nc(C)c(C(C)=O)s2)cc1 | / | -1 | 17* | / | 4.9* | 4 | 5.1* | 4.6* | 8 | 0
CCOC(=O)c1cc(-c2ccc3c(c2)OCCO3)n[nH]1 | 1 | 0 | 19* | 5.8* | 5.3* | 5 | 13* | 9.9* | 17* | 1
O=C(N/N=C/c1cn(-c2ccccc2)nc1-c1cc2ccccc2o1)c1ccccc1Br | 31 | 1 | 7 | 3 | 3 | 4 | / | / | / | /

Screening data (PubChem BioAssay)
